Source: PubChem (several laboratories)
Compounds with a hit are over-represented: about 3.3% of the library has one in this group of screens.
BoNT-F LC inh – inhibitors of Botulinum neurotoxin F light chain protease | Multiplex microsphere protease cleavage assay, flow cytometry | inhibition, % at 10 µM | 360,000 compounds, 0.22% hits | AID 588497; in the data active = inhibition above about 35%, passing the limit was not always enough; inconclusive = no clear call, values can overlap the other calls
Bead autofluor – compound fluorescence in toxin protease inhibitor counterscreen. compound autofluorescence counterscreen, microsphere flow cytometry; hits give high values. 360,000 compounds, 3.1% hits. fluorescence intensity (concentration not given with the values); in the data active = fluorescence intensity above about 16000; inconclusive = no clear call, values can overlap the other calls
Anthrax LF prot – blocks Bacillus anthracis lethal factor protease. P15917. multiplex microsphere protease cleavage assay, LF. AID 588501. inhibition, % at 10 µM. 360,000 compounds, 0.12% hits
Target sequence (P15917 whole entry, looked up): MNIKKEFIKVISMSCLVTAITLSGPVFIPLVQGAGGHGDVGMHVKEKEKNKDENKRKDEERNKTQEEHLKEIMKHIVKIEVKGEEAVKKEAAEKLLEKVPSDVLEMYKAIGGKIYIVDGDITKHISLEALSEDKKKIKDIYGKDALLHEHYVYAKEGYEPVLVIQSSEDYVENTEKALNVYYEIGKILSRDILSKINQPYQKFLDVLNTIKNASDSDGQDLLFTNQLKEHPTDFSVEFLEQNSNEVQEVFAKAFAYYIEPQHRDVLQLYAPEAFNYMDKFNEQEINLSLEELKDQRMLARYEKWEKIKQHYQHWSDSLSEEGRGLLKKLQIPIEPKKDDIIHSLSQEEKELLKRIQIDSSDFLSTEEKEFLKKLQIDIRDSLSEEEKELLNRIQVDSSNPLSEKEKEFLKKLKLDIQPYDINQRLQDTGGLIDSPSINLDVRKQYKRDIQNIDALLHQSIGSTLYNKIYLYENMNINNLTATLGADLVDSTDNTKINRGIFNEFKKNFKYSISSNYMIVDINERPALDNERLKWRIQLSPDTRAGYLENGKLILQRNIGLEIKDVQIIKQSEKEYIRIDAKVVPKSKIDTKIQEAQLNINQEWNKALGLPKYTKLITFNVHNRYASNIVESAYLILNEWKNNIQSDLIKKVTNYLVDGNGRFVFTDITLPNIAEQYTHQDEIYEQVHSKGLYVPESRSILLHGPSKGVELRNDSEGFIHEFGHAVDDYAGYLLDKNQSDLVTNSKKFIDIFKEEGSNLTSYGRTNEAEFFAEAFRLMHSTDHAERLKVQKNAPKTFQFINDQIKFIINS
SSB-PriA inh – blocks PriA binding to SSB C-terminal tail | AlphaScreen SSBct-PriA binding, biotinylated peptide | inhibition, % at 33 µM | 430,000 compounds, 0.6% hits | AID 1272365; in the data active = inhibition mostly above about 37%, no sharp cut-off; inactive = mostly below about 20%
BoNT A protease – blocks Botulinum neurotoxin A light chain protease; multiplex microsphere protease substrate cleavage, flow cytometry; inhibition, % at 10 µM; 360,000 compounds, 0.17% hits; AID 588499
MazF activator – activators of E. coli MazEF toxin-antitoxin RNase; P0AE70; FAM/BHQ RNA-DNA oligo cleavage fluorescence, 5 h; activation, % at 20 µM; 350,000 compounds, 0.32% hits; in the data active = activation above about 50%
Each line names hits and unclear results; the compound was inactive in the other large screens. Cut-off read from the data, not from the text of the source, unless noted: active = inhibition above about 30%; inconclusive = no clear call, values can overlap the other calls; inactive = below that.

O=C(CSc1cccc2cccnc12)Nc1ccc(SC(F)F)cc1	SSB-PriA inh 85 (no result: BoNT-F LC inh, Bead autofluor, Anthrax LF prot, BoNT A protease, MazF activator)
CC(=O)Nc1nc(SCC(=O)Nc2nc(C)cs2)[nH]c(=O)c1NC(=O)c1cccs1	none (no result: BoNT-F LC inh, Bead autofluor, Anthrax LF prot, BoNT A protease, MazF activator)
O=C(OCc1cc(-c2ccccc2)on1)c1ccc(=O)[nH]n1	none (no result: BoNT-F LC inh, Bead autofluor, Anthrax LF prot, BoNT A protease, MazF activator)
OCCN(Cc1ccccc1)Cc1cccc(F)c1	Bead autofluor 20011
CC1CCCN(Cc2nc3c(c(=O)n(C)c(=O)n3C)n2CC(N)=O)C1 (centres undefined)	Bead autofluor 16667
COc1cccc(CNC(=O)CSc2ncc(S(=O)(=O)c3cccs3)c(N)n2)c1OC	none (no result: BoNT-F LC inh, Bead autofluor, Anthrax LF prot, BoNT A protease, MazF activator)
CC1=CC(=C2N=C(c3ccccc3)OC2=O)C=C(C)O1	MazF activator 305.9
CCCN1CCCc2cc(CCNC(=O)c3ccccc3C)ccc21	SSB-PriA inh 59 (no result: BoNT-F LC inh, Bead autofluor, Anthrax LF prot, BoNT A protease, MazF activator)
CCOCCCn1c(=NC(C)=O)c(C#N)cc2c(=O)n3ccccc3nc21	BoNT-F LC inh inconclusive
CCOC(=O)N1CCC(NC(=O)c2cc(-c3ccc(OC)cc3)nc3ccccc23)CC1	none
Cc1ccc(NC(=O)C2CCCN(c3ncccn3)C2)c(C)c1 (centres undefined)	none
C=CCN(CC=C)c1cnn(-c2nc3ccccc3[nH]2)c(=O)c1Cl	Bead autofluor 21324
O=C(CSc1cccc2cccnc12)Nc1cccc([N+](=O)[O-])c1	SSB-PriA inh 88 (no result: BoNT-F LC inh, Bead autofluor, Anthrax LF prot, BoNT A protease, MazF activator)
CC(C)SCCCCOc1ccc2ccccc2c1	Bead autofluor 21736
CC1=C(C#N)C(NC(=O)C2CCCCC2)(C(F)(F)F)C(=O)N1 (centres undefined)	Bead autofluor 22461
COc1ccc(SCCC(=O)Nc2nc(-c3ccc(OC)cc3)c(C)s2)cc1	none (no result: BoNT-F LC inh, Bead autofluor, Anthrax LF prot, BoNT A protease, MazF activator)
C=CCn1c(CCNC(=O)c2ccccc2F)nnc1SCc1nc2ccccc2c(=O)[nH]1	Bead autofluor 24056
CS(=O)(=O)c1ccc(C(=O)Nc2sc3c(c2C(N)=O)CCCC3)cc1	none (no result: BoNT-F LC inh, Bead autofluor, Anthrax LF prot, BoNT A protease, MazF activator)
COc1ccccc1NC(=O)Cc1noc(CSc2cccc[n+]2[O-])n1	none
Cc1ccc(NC(=O)CSc2nc3ccccc3c(=O)n2CCCC(=O)N2CCCC2)cc1	Bead autofluor 22956
Cc1ccc(-n2ncc3c(C)nnc(SCC(=O)Nc4ccccc4F)c32)cc1C	none (no result: BoNT-F LC inh, Bead autofluor, Anthrax LF prot, BoNT A protease, MazF activator)
O=C1/C(=C/c2ccco2)Oc2c1ccc1c2CN(Cc2ccccn2)CO1	SSB-PriA inh 97.0 (no result: BoNT-F LC inh, Bead autofluor, Anthrax LF prot, BoNT A protease, MazF activator)
CC(C)COC(=O)Nc1nnc(SCc2ccccc2F)s1	Bead autofluor 22547
CCC(C)n1c(=O)c2sccc2n2c(CCCC(=O)N3CCC(C(N)=O)CC3)nnc12 (centres undefined)	SSB-PriA inh 43
O=C(NCCCn1ccnc1)C(=O)Nc1ccc2c(c1)N(S(=O)(=O)c1cccs1)CCC2	SSB-PriA inh 51 (no result: BoNT-F LC inh, Bead autofluor, Anthrax LF prot, BoNT A protease, MazF activator)
O=C(Nc1ccc(Cl)c(Cl)c1)Nc1nccs1	none
COc1cc(C(=O)Oc2c(CN3CCOCC3)cc(Cl)c3cccnc23)cc(OC)c1OC	SSB-PriA inh 87
CCn1c(SCc2cc(=O)[nH]c3ccccc23)nc2c1c(=O)n(C)c(=O)n2C	Bead autofluor 24332
O=C(Nc1c(Cl)cccc1Cl)c1cc(=O)n(Cc2ccccc2)c(=O)[nH]1	Bead autofluor 21337, BoNT A protease inconclusive
O=S(=O)(NCC1(c2cccs2)CC1)c1ccc(Cl)cc1	none (no result: BoNT-F LC inh, Bead autofluor, Anthrax LF prot, BoNT A protease, MazF activator)
COCc1nnc(NC(=O)C2CC(=O)N(c3ccc(C)c(Cl)c3)C2)s1 (centres undefined)	none
O=C(CN1CCN(c2ccccn2)CC1)N1c2ccccc2Sc2ccc(C(F)(F)F)cc21	Bead autofluor 17711
CCN1CCc2nc(NC(=O)c3ccc(Cl)s3)sc2C1	none (no result: BoNT-F LC inh, Bead autofluor, Anthrax LF prot, BoNT A protease, MazF activator)
O=C(Nc1ccccc1)c1n[nH]c(Cn2cncn2)n1	Bead autofluor 23808
COc1cccc(-c2cc(C(=O)Nc3ccc(OC)c(OC)c3)no2)c1	Bead autofluor 19835
CCC(C)NC(=O)c1ccccc1C(=O)NC(C)CC (centres undefined)	Bead autofluor 24599
Cc1cc(C)n2nc(-c3sccc3-n3cccc3)cc2n1	none
CCN(CC)CCN(C(=O)c1ccc(S(=O)(=O)N(C)CC2CCCO2)cc1)c1nc2c(Cl)cccc2s1 (centres undefined)	none (no result: BoNT-F LC inh, Bead autofluor, Anthrax LF prot, BoNT A protease, MazF activator)
Cc1ccc2[nH]c3c(=O)n(CC(=O)N4CCN(c5ccccc5Cl)CC4)cnc3c2c1	none (no result: BoNT-F LC inh, Bead autofluor, Anthrax LF prot, BoNT A protease, MazF activator)
O=C(COc1coc(CN2CCc3ccccc32)cc1=O)c1ccc(Cl)cc1	none (no result: BoNT-F LC inh, Bead autofluor, Anthrax LF prot, BoNT A protease, MazF activator)
c1ccc2c(c1)nc(N1CCOCC1)c1ccccc12	none
O=C(O)C1CC=CCC1C(=O)N1CCN(c2nc(-c3ccccc3)c3ccccc3n2)CC1 (centres undefined)	none
COc1ccc(C(=O)NCC2CCN(S(=O)(=O)C3CC3)CC2)cc1F	none (no result: BoNT-F LC inh, Bead autofluor, Anthrax LF prot, BoNT A protease, MazF activator)
COc1ccc(N2C(=O)NC(=O)/C(=C/c3cccc(OC(=O)c4cccs4)c3)C2=O)cc1Cl	none (no result: BoNT-F LC inh, Bead autofluor, Anthrax LF prot, BoNT A protease)
O=c1ccc(-c2cccs2)nn1CCNS(=O)(=O)c1ccc(F)c(Cl)c1	none (no result: BoNT-F LC inh, Bead autofluor, Anthrax LF prot, BoNT A protease, MazF activator)
Cc1cc(NC(=O)c2cnn3c(C(F)(F)F)cc(-c4ccc(Br)cc4)nc23)no1	Bead autofluor 23282
CCN(Cc1ccncc1)Cc1ccc(OC)cc1OC	none
COc1ccc(C(=O)CSc2nnc(C3CC3)n2N)cc1	Bead autofluor 22665, BoNT A protease inconclusive
Cc1cc(Cl)ccc1OCC(=O)N1C(C)CCCC1C (centres undefined)	Bead autofluor 24242
COCc1cc(C)nc2sc(C(=O)NN)c(-n3cccc3)c12	none
CC1CCN(S(=O)(=O)c2ccc3c(c2)c(=O)c(C(=O)NCc2cccs2)cn3C)CC1	none
CC(=O)Nc1ccc(C(=O)N2CC[C@H](S(=O)(=O)C(C)(C)C)C2)cc1	none (no result: BoNT-F LC inh, Bead autofluor, Anthrax LF prot, BoNT A protease, MazF activator)
O=C(O)CCc1csc(NC(=O)Nc2ccc(Cl)cc2)n1	none (no result: BoNT-F LC inh, Bead autofluor, Anthrax LF prot, BoNT A protease, MazF activator)
CC(=O)NCCn1c(SCc2cc(F)ccc2F)nc2ccccc2c1=O	Bead autofluor 21737, BoNT A protease inconclusive
CCOc1ccc(C2C(C#N)=C(N)N3C(=C2C#N)Sc2ccccc23)cc1 (centres undefined)	MazF activator 99.9
CCOc1cc(C(=O)NCc2nnc(SCC(=O)OC)n2C)cc(OCC)c1OCC	none
COc1ccc(N/C=C2\CCOC2=O)cc1	Bead autofluor 16257 (no result: SSB-PriA inh)
CC(=O)Oc1c(Cl)c(N2CCOCC2)c(OC(C)=O)c2ccccc12	Bead autofluor 17480
Cc1cnc(NC(=O)C2CSc3nc(C(C)(C)C)cc(=O)n3C2)s1 (centres undefined)	none (no result: BoNT-F LC inh, Bead autofluor, Anthrax LF prot, BoNT A protease, MazF activator)
Cn1nc(-c2ccccc2)c(CSc2ccccc2Cl)c1Cl	none
COCCN1C(=O)/C(=C/c2ccc(N3CCCC3)cc2)SC1=S	Bead autofluor 18513, MazF activator 317.8
Cc1cc(C(=O)CCl)c(C)n1CCc1ccc(Cl)cc1	SSB-PriA inh 40.8
